Mtb hypoxia inh: Mtb hypoxia fluorescent reporter inhibition; M. tuberculosis hypoxia-regulated fluorescent reporter, fluorescence; fluorescence inhibition, % (concentration not given with the values); 300,000 tested, 0.1% active; in the data active = fluorescence inhibition mostly above about 23%, no sharp cut-off; inactive = mostly below about 17%
ugtP null kill: growth inhibition of S. aureus ugtP deletion strain | 330,000 tested, 0.54% active | AID 1259309 | S. aureus RN4220 ugtP deletion, OD600 growth, 16 h | growth inhibition, % (no concentration beside the values); in the data active = growth inhibition above about 68%;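 note: plate controls were untreated wells for no effect and antibiotic for full effect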
Sa RN4220 lethal: kills Staphylococcus aureus RN4220. inhibition, % (no concentration beside the values). 330,000 tested, 0.33% active. S. aureus RN4220 growth, OD600, 16 h; in the data active = inhibition above about 85%;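 note: plate controls were untreated cells for no effect and reference antibiotic for full effect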
Mtb BioA inh: blocks M. tuberculosis BioA enzyme activity; purified M. tuberculosis BioA enzyme, plate reader; inhibition, % at 9.99 µM; 360,000 tested, 0.096% active; AID 602481; in the data active = inhibition above about 40%
TcdB GH inh: inhibitors of Clostridioides difficile toxin B glycohydrolase; 350,000 tested, 0.24% active; AID 652162; P18177; inhibition, % at 9.99 µM; TcdB glycohydrolase enzymatic assay, plate reader; in the data active = inhibition above about 10%
Yp Topo-I inh: blocks Yersinia pestis topoisomerase I activity. Y. pestis Topo-I cleavage product accumulation, plate reader. 360,000 tested, 0.064% active. activity, % at 10 µM; in the data active = activity above about 50%, passing the limit was not always enough
An asterisk follows results filed as active; . = no result shown. A selection: hits, their analogues and other compounds. The true share with any hit is near 0.75%.

SMILES	Mtb hypoxia inh	ugtP null kill	Sa RN4220 lethal	Mtb BioA inh	TcdB GH inh	Yp Topo-I inh
O=C1CSC(=Nc2ccc(O)cc2)N1	3.7	-1.1	-2.7	0.5	14.9*	-5.7
CCCCCC(O)c1cc2ccccc2c(=O)o1 (centres undefined)	21.6	4.4	10.4	.	.	.
Cc1cccc(CN2CCCN(Cc3ccc(Cl)cc3)S2(=O)=O)c1	14.6	-0.3	2.1	.	0.1	57.1*
COc1ccc(C(=O)NN=Cc2ccc(OC)c(OS(=O)(=O)c3ccccc3)c2)cc1	-8.2	-13.2	-2.9	.	.	.
Cc1oc2c(c1C(=O)c1ccccc1)C(=O)C(=O)c1ccccc1-2	.	93.7*	99.5*	-0.7	.	-22.4
CC(=NNC(=O)C(=O)Nc1ccc(C)cc1)c1ccncc1	6.7	1.1	4.4	.	.	.
CN(C)c1ccc(-c2cc(O)c3ncccc3c2)cc1	.	.	.	-1.2	0.6	-7.9
CC(C)(C)c1cc(C=NNC(=O)Cc2nc3ccccc3[nH]2)cc(C(C)(C)C)c1O	-2.4	-21.4	-9.5	.	.	.
Cc1ccc(NS(=O)(=O)c2ccc3c(c2)n(C)c(=O)n3C)c(C)c1	-3.5	-7.4	-0.8	7.2	0.6	-1.7
O=C(NCc1nnc2c(C(F)(F)F)cc(Cl)cn12)c1cccnc1	8.4	5.7	4.0	7.6	12.5*	-1.0
CN(C(=O)COC(=O)CNC(=O)c1ccccc1Cl)c1ccccc1	10.8	6.2	14.0	.	14.9*	-0.5
NC(=O)C1CC2(CC(c3cccc(NC(=O)C4CCC(=O)N4)c3)=NO2)CN1C(=O)c1ccccc1 (centres undefined)	6.8	3.3	3.8	.	.	.
CC(C(=O)OCC(=O)c1c(N)n(C)c(=O)n(C)c1=O)N1C(=O)c2ccccc2C1=O (centres undefined)	5.2	-1.4	1.6	1.8	14.2*	2.5
Cc1ccc(NC(=O)N2CCc3ccccc32)cc1C	5.8	1.2	-1.9	.	6.3	2.2
Cc1ccc(O)c(Nc2nc(-c3ccccc3)nc3ccccc23)c1	11.6	-1.1	-14.4	4.1	2.3	-6.0
O=[N+]([O-])c1ccc(S(=O)(=O)NN=Cc2ccsc2)cc1	1.0	-1.1	9.9	.	.	.
CC1CC(=NN2C(=O)CSC2=S)CC(C)(C)C1 (centres undefined)	.	2.7	0.3	.	.	.
CC(=O)n1cc(N(C(=O)CCl)c2ccc(Cl)cc2)c2ccccc21	19.9	94.8*	57.6	13.5	.	22.3
Cc1ccc(S(=O)(=O)NC(C(=O)N2CCC(C(=O)NCC(=O)O)CC2)C(C)C)cc1 (centres undefined)	3.5	-2.4	5.2	.	.	.
O=C(O)C1Nc2c(Cl)cc(Cl)c(Cl)c2C2C=CCC12 (centres undefined)	7.6	2.3	8.2	-0.5	0.0	-18.0
CCCCNS(=O)(=O)c1ccc(OCC(=O)OC)cc1	12.2	5.9	7.2	.	10.4*	-3.1
Cn1nnnc1SCC1=C(C(=O)O)N2C(=O)C(NC(=O)C3CC3c3ccccc3)C2SC1 (centres undefined)	.	99.6*	100.2*	.	0.4	-0.7
CCc1ccc(C(=O)NC(=S)Nc2ccc3c(c2)OCCO3)cc1	4.9	37.2	15.9	-0.2	.	34.0
O=C(c1ccc(CS(=O)Cc2ccc(Cl)cc2)o1)N1CCN(c2ccccc2F)CC1 (centres undefined)	-2.9	98.8*	-10.3	1.8	-1.6	14.1
COc1cc(C(=O)NN=Cc2ccc(OC)c(CN3CCN(c4ccc(F)cc4)CC3)c2)ccc1O	-0.3	-0.3	9.5	.	.	.
SMILES	Mtb hypoxia inh	ugtP null kill	Sa RN4220 lethal	Mtb BioA inh	TcdB GH inh	Yp Topo-I inh
Cc1cccc(C(=O)N(Cc2nc3ccccc3c(=O)[nH]2)C2CCCCC2)c1	5.8	-12.2	0.5	.	1.5	53.8*
CN(C)CCCNC(=O)C=Cc1ccc2c(c1)OCO2	5.9	-2.0	2.8	.	.	.
O=C(O)c1cccc(Cn2c(Cl)c(C=NNC(=O)c3ccco3)sc2=O)c1	9.8	6.6	2.7	.	.	.
CCN1C(=O)C2C(c3ccc(C)cc3)N3C(=O)N(c4ccccc4)C(=O)[C@@]3(Cc3ccccc3)C2C1=O (some centres undefined)	-8.3	-1.4	0.4	.	.	.
COc1ccc(C=NNC(=O)c2nn(C)cc2Cl)cc1CN1CCOCC1	-0.9	7.2	4.5	.	.	.
Cc1ccc(S(=O)(=O)N2C(c3ccc(Cl)c(Cl)c3)CC=C(C(=O)O)C2c2ccccc2)cc1 (centres undefined)	7.2	90.3*	28.1	.	.	.
